For one assay, the target named is Albumin (Bos taurus) (UniProt P02769). The experiment in a line: compounds binding labelled BSA control protein – biochemical, small-molecule microarray, Alexa647 label, 635/667 nm fluorescence, artefact control for SMM control protein annotation, profiling panel (AID 1118).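 Note: score merges 667 nm emission intensity and signal-to-noise per printed compound spot.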 The settings on record: BSA-A647 binding, fluorescence 635 nm, higher = more signal.
Assay [1] can be described thus: probe aXIP binding to arrayed compounds – biochemical, NeuroSMM set, 635/667 nm fluorescence, primary screen (AID 1119).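 Note: probe is the protein aXip251-270 applied at 1 µg/mL to compound-printed slides; binding of probe to printed compounds measured as 667 nm fluorescence plus signal to noise.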 Particulars: small-molecule microarray, higher = more signal, called active from +8 up or from −8 down.
Assay [2] can be described thus: probe aNOTCH3 binding on compound microarray – biochemical, small-molecule microarray, 635/667 nm fluorescence, primary screen (AID 1120).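 Note: probe is a biotin-tagged antibody raised against NOTCH3 rather than NOTCH3 protein; score merges spot fluorescence near 667 nm with spot signal to noise.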 Particulars: higher = more signal.
Assay [3] in a line: probe aNOTCH2 binding on compound microarray – biochemical, small-molecule microarray, 635/667 nm fluorescence, primary screen (AID 1121).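 Note: score merges feature fluorescence read at 667 nm with its signal to noise.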 The settings on record: higher = more signal.
Assay [4] has as its target Carbonic anhydrase 2 (Homo sapiens) (UniProt P00918). The experiment in a line: compounds binding carbonic anhydrase 2 – biochemical, small-molecule microarray, Alexa647-labelled CAII, profiling panel (AID 1122). The settings on record: CAII-A647 binding fluorescence, higher = more signal.
Assay [5] can be described thus: COS7 lysate on small-molecule microarray, probe aHis, 635 nm (AID 1123).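 Note: z-score combines 667nm fluorescence intensity with signal-to-noise per printed compound spot.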 Particulars: COS7 cell lysate, fluorescence, higher = more signal.
Assay [6] can be described thus: probe aLAP1 signal on lysate-treated microarray – cell lysate, small-molecule microarray, COS7 lysate, primary screen (AID 1124).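 Note: lysate comes from COS7 cells expressing LAP1 and is applied at 0.3 µg/mL; score merges spot fluorescence near 667 nm with signal-to-noise over triplicate slides.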 The settings on record: probe aLAP1, fluorescence, higher = more signal.
The test system of another assay is Sam68 (KHDRBS1). As to the kind of experiment: compounds binding KHDRBS1 protein – biochemical, small-molecule microarray, 635 nm fluorescence, primary screen (AID 1125).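 Note: score merges 667 nm channel intensity with signal to noise over triplicate slides.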 The settings on record: higher = more signal.
In assay [7] the test system is Chordin-like protein 2 (CHRDL2). As to the kind of experiment: compounds binding chordin-like 2 – biochemical, small-molecule microarray, 635 nm fluorescence, primary screen (AID 1126).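 Note: printed compound slides probed with Chrdl2 protein at 4 µg/mL for 1 h at 4 C; score merges 667 nm emission intensity with signal to noise over three replicate slides.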 Particulars: fluorescence 635 nm, higher = more signal.
In assay [8] the target is Concanavalin-A (Canavalia ensiformis) (UniProt P02866). As to the kind of experiment: compounds binding concanavalin A lectin – biochemical, small-molecule microarray, Alexa647 label, 635 nm, artefact control for SMM control protein annotation, primary screen (AID 1127).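 Note: z combines 667 nm emission intensity with signal-to-noise across three replicate slides.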 The settings on record: ConA-A647 binding fluorescence, higher = more signal.
Concanavalin-A (Canavalia ensiformis), sequence (P02866 whole entry, looked up): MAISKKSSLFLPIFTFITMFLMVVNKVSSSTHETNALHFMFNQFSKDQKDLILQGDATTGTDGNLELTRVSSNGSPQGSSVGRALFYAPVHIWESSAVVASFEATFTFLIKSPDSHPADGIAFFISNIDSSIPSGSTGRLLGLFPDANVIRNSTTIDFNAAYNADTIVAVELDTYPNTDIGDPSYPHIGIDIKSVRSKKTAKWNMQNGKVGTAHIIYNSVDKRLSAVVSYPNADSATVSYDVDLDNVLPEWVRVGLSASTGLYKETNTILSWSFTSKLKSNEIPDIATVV

Active and inactive are the calls of the source.

Albumin (Bos taurus), sequence (P02769 whole entry, looked up): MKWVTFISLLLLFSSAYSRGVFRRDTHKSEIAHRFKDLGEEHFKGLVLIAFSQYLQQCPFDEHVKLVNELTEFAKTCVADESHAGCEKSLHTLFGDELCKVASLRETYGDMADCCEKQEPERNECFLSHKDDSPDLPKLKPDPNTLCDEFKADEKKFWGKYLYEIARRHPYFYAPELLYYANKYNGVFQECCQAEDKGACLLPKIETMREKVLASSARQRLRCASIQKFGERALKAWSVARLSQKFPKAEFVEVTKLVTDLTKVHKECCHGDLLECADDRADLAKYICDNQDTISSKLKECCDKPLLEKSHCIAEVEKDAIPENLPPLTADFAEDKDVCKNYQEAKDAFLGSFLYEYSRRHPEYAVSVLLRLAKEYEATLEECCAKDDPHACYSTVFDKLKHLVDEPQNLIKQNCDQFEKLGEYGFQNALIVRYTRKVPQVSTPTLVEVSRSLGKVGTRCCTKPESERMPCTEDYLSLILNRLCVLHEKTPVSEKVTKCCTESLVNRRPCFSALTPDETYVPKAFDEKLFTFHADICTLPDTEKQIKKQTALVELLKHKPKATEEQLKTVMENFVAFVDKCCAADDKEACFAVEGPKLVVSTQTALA

As for `CCOC(=O)[C@H](CC(C)C)NC(=O)CCC1CC(OC(=O)NCCc2ccc(F)cc2)CC2(CCCC(COC(=O)NCCc3ccc(Cl)cc3)O2)O1` (stereo not given in full), the composite z-score with Albumin (Bos taurus) is 0.587; in [2], 0.163; in assay [3], -0.0495; in [4] it was 0.606; in [5], 1.61; in assay [6], 0.037. The composite z-score was 1.03 in the assay with Sam68 (KHDRBS1), 0.446 in [7] and -0.485 in [8]. Besides, the composite Z-score in assay [1] was 0.133 (inactive).
For the compound `CC=CC1=C(CO)C(=O)[C@@H]2O[C@@H]2C1=O`, the composite z-score is -0.651 with Albumin (Bos taurus); -0.109 in assay [2]; -0.102 in assay [3]; 0.298 in assay [4]; -0.91 in assay [5]; -0.724 in assay [6]. Besides, the composite z-score in the assay on Sam68 (KHDRBS1) was -0.533; in assay [7], 1.45; in assay [8], -0.579. In addition, the composite Z-score in [1] is 0.833 (inactive).
On to `CCOC(=O)[C@H](CC(C)C)NC(=O)CCC1CC(OC(=O)NCc2cccc3ccccc23)CC2(CCCC(COC(=O)NCCOC)O2)O1` (stereo not given in full), for which the composite z-score is 0.222 in the assay with Albumin (Bos taurus); 0.0306 in assay [2]; -0.0195 in assay [3]; 0.431 in [4]; 1.02 in [5]; -0.0557 in [6]. Moreover, the composite z-score in the assay with Sam68 (KHDRBS1) worked out at 1.29; in assay [7], 0.156; in [8] it was 0.782. For the same compound, in assay [1], the composite Z-score was -0.166 (inactive).
Consider `O=C1[C@H]2[C@H]3[C@H](O)[C@H](O)CC(=NOC[C@@H](O)COCc4ccco4)[C@H]3CC[C@H]2C(=O)N1Cc1ccccc1`, for which the composite z-score with Albumin (Bos taurus) was -0.13; in assay [2], -0.119; in assay [3], -0.192; in assay [4], -0.154; in assay [5], -0.867; in [6], -0.343. Besides, the composite z-score with Sam68 (KHDRBS1) was -0.333; in assay [7] it was 0.836; in assay [8], -0.242. Moreover, in assay [1], the composite Z-score was 0.48 (inactive).
Turning to `CCC1=NOC(CCC2CC(OC(=O)NCc3cccc4c3OCO4)CC3(CCCC(COC(=O)NCCc4ccccc4OC)O3)O2)C1` (stereo not given), the composite z-score with Albumin (Bos taurus) was 0.946; in [2] it was 0.134; in [3] it was -0.122; in assay [4] it was 0.45; in assay [5], 1.24; in assay [6], 0.19. In addition, the values for the composite z-score (in the assay with Sam68 (KHDRBS1); in [7]; in assay [8]) were 1.31, -0.14 and 0.722, respectively. Further, the composite Z-score in [1] was 0.632 (inactive).
As for `C[C@H](ON=C1[C@H]2CCn3c(=O)n(-c4ccccc4)c(=O)n3[C@H]2[C@H](O)[C@@H]2O[C@H]12)c1cn([C@H](CO)Cc2ccccc2)nn1`, the composite z-score in the assay with Albumin (Bos taurus) was 0.426; in assay [2], -0.0788; in [3], -0.0888; in [4], 0.407; in [5], 0.183; in [6], 0.29. The composite z-score was determined as 0.168 in the assay on Sam68 (KHDRBS1), 0.388 in assay [7] and 1.06 in assay [8]. The composite Z-score in assay [1] is -0.285 (inactive).
Regarding `COc1cccc([C@H]2Oc3ccc(OC)cc3C(=NOC[C@@H](O)COCc3ccco3)[C@@H]2O)c1`, the composite z-score with Albumin (Bos taurus) was -0.859; in [2], -0.235; in assay [3], -0.0942; in assay [4], -1.02; in assay [5] it was -1.34; in [6], -0.446. The results for the composite z-score (in the assay on Sam68 (KHDRBS1); in assay [7]; in assay [8]) were -2.24, 0.655 and -3.36, respectively. The composite Z-score in assay [1] was -0.874 (inactive).
For `CCOC(=O)[C@H](CC(C)C)NC(=O)CCC1CC(OC(=O)NCc2cccc3ccccc23)CC2(CCCC(COC(=O)NCc3ccncc3)O2)O1` (stereo not given in full), the composite z-score is 0.323 with Albumin (Bos taurus); -0.0658 in assay [2]; -0.14 in [3]; 0.215 in [4]; 0.502 in [5]; 0.218 in assay [6]. The composite z-score with Sam68 (KHDRBS1) came to 1.29; in [7], 0.351; in assay [8], 0.67. Moreover, the composite Z-score in assay [1] is -0.0775 (inactive).
For `C[C@@H](c1ccccc1)N1C(=O)[C@H]2[C@H]3[C@H](O)[C@H](O)CC(=NO[C@@H]4O[C@H](CO)[C@@H](O)[C@H](O)[C@H]4O)[C@H]3CC[C@H]2C1=O`, the composite z-score with Albumin (Bos taurus) was 0.0673; in assay [2], 0.0259; in [3], 0.012; in [4], -0.0193; in assay [5], 0.0007; in [6] it was 0.554. Moreover, the composite z-score came out at 0.648 in the assay on Sam68 (KHDRBS1), 0.373 in assay [7] and 0.44 in assay [8]. Also, in [1], the composite Z-score is -0.154 (inactive).
Regarding `CCCCC#C[C@@H]1C=C[C@H](Oc2cc(OC)c(OC)c(OC)c2)[C@@H](COC(=O)OCC)O1`, the composite z-score was 0.227 with Albumin (Bos taurus); -0.128 in [2]; -0.0907 in assay [3]; -0.165 in [4]; -0.642 in assay [5]; 0.211 in [6]. For the same compound, the composite z-score is -0.25 in the assay with Sam68 (KHDRBS1), 0.251 in [7] and -0.0793 in assay [8]. Besides, in assay [1], the composite Z-score was 0.0299 (inactive).
On to `O=C(NN=C1C[C@@H](O)[C@@H](O)[C@@H]2[C@@H]3C(=O)N(C[C@@H]4CCCO4)C(=O)[C@@H]3CC[C@@H]12)OCc1ccccc1`, for which the composite z-score with Albumin (Bos taurus) is 0.103; in assay [2], -0.0647; in assay [3], -0.16; in assay [4], -0.275; in assay [5], -0.12; in [6], 0.373. Besides, the composite z-score in the assay on Sam68 (KHDRBS1) was 0.794; in [7], 0.909; in assay [8], -0.18. In addition, the composite Z-score in assay [1] was 0.008 (inactive).
Turning to `COc1ccc(O[C@H]2C=C[C@@H](c3ccccc3)O[C@@H]2COC(=O)CCC(C)=NOC[C@@H](O)[C@H]2O[C@@H]3OC(C)(C)O[C@@H]3[C@H]2O)cc1`, the composite z-score is -0.0217 with Albumin (Bos taurus); -0.0284 in assay [2]; -0.101 in assay [3]; 0.325 in assay [4]; 0.337 in assay [5]; -0.123 in assay [6]. In addition, the composite z-score in the assay on Sam68 (KHDRBS1) was found to be 1.01; in assay [7], 0.728; in assay [8] it was 0.249. The composite Z-score in assay [1] was -0.212 (inactive).
As for `O=C(NN=C1C[C@@H](O)[C@@H](O)[C@@H]2[C@@H]3C(=O)N(C4CCCCC4)C(=O)[C@@H]3CC[C@@H]12)OCc1ccccc1`, the composite z-score in the assay with Albumin (Bos taurus) is 0.566; in assay [2], -0.0873; in assay [3], -0.258; in assay [4] it was -0.129; in assay [5], -0.107; in assay [6], 1.74. Moreover, the composite z-score with Sam68 (KHDRBS1) is -0.881; in [7] it was 0.425; in assay [8] it was 0.457. Also, the composite Z-score in assay [1] was -0.243 (inactive).
Take `CC[C@@H](c1ccccc1)n1c(=O)n2n(c1=O)[C@H]1[C@H](O)[C@@H]3O[C@@H]3C(=O)[C@H]1CC2`: the composite z-score was 0.208 with Albumin (Bos taurus); -0.0745 in [2]; -0.135 in assay [3]; -0.245 in assay [4]; -0.372 in [5]; -0.262 in assay [6]. The composite z-score was determined as 0.0274 in the assay with Sam68 (KHDRBS1), 0.673 in assay [7] and 0.576 in assay [8]. For the same compound, the composite Z-score in assay [1] was 0.214 (inactive).
With `COc1ccc(O[C@H]2C=C[C@@H](c3ccccc3)O[C@@H]2CON=C(C)CCC(=O)OC[C@H]2O[C@H](c3ccccc3)C=C[C@@H]2Oc2ccc(OC)cc2)cc1`, the composite z-score was 0.12 with Albumin (Bos taurus); -0.165 in assay [2]; -0.123 in assay [3]; -0.62 in assay [4]; -1.14 in [5]; -0.295 in [6]. Besides, the composite z-score with Sam68 (KHDRBS1) was -2.54; in assay [7] it was -0.633; in assay [8], -0.652. In addition, in assay [1], the composite Z-score was 0.456 (inactive).
Consider `CC(C)C[C@H](NC(=O)CCC1CC(OC(=O)NCc2cccc3ccccc23)CC2(CCCC(COC(=O)NCc3ccccc3)O2)O1)C(=O)NCC(c1ccccc1)c1ccccc1` (stereo not given in full), for which the composite z-score was 0.163 in the assay with Albumin (Bos taurus); 0.0876 in assay [2]; -0.234 in [3]; 0.404 in assay [4]; 0.743 in [5]; 1.09 in assay [6]. For the same compound, the composite z-score in the assay with Sam68 (KHDRBS1) is 1.31; in [7] it was 0.546; in assay [8], 0.347. Besides, the composite Z-score in assay [1] is -0.0662 (inactive).

Values taken from PubChem BioAssay.
